# IL-1B inflam inh – inflammasome signaling inhibition, IL-1 beta readout; THP-1 LPS/ATP IL-1B secretion, AlphaLISA, 16 h; active compounds read low; activity change, % at 57.5 µM; 360,000 compounds, 4.7% hits; AID 743279; in the data active = activity change below about -50%; inconclusive = mostly about -30% to -49%
#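 THP-1 cells pretreated 1 hr with compounds (up to 57.5 uM final), then stimulated with LPS (250 ng/mL final) plus ATP (1.25 mM final); secreted IL-1B measured by AlphaLISA after 16 hr, decreased signal indicating inhibition.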
# HT1080NT lethal – kills 2HG-producing HT-1080-NT fibrosarcoma cells. Potency, µM (top dose mostly 46.1 µM), for inactives: at the highest dose activity, negative = less viability, usual class: cytotoxic. HT-1080-NT fibrosarcoma viability, CellTiter-Glo ATP luminescence, 48 h. 360,000 compounds, 1.6% hits;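 also: NT is the 2HG producing partner of a matched IDH1 knockdown line; potency is read from the fitted curve at half-maximal effect; 0% = DMSO-treated cells and -100% = media-only wells without cells; nearly all actives have a fitted effect of over 55% in size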
#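 Viability by CellTiter-Glo luminescence after 48 h compound exposure at 37C of HT-1080-NT cells (750/well, RPMI, 5% FBS). % activity scaled between DMSO wells and medium-only wells, then curve-fitted and categorized by curve class.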
# DT40 TDP1 CPT – DT40-hTDP1 cell growth loss with CPT. 420,000 compounds, 12% hits. chicken DT40 Tdp1-/-;hTDP1 cells + 20 nM CPT, ATP luminescence, 48 h. Potency, µM (doses to about 46.2 µM), for the others: top-dose activity change, negative = growth inhibition, hits mostly inhibitors; also: potency is read from the fitted curve at half-maximal effect; nearly all actives have a fitted effect of over 55% in size
#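 Cell growth measured by CellTiter-Glo luminescence after a minimum 48 h, 37 C compound exposure with 20 nM CPT in Tdp1-knockout DT40 cells stably expressing hTDP1, seeded 400/well; qHTS titration format.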
# HT1080 IDH1KD tx – HT-1080 IDH1 knockdown cell toxicity (counter line); Potency, µM (series often up to 46.1 µM), without a hit: at the top dose activity, negative = toxicity, most hits filed as cytotoxic; 360,000 compounds, 2% hits; AID 686971; HT-1080 IDH1 knockdown viability, ATP luminescence, 48 h;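 also: potency is read from the fitted curve at half-maximal effect; 0% = DMSO wells and -100% = cell-free medium wells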
#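 CellTiter-Glo luminescence after 48 h compound exposure at 37 degrees C of IDH1-knockdown HT-1080 cells in 5% FBS RPMI. %Activity scaled between DMSO wells and cell-free media wells, with curves fitted and assigned curve classes.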
# ELG1 repair inh – blocks ELG1-dependent DNA repair in HEK293T cells; AID 504467; 330,000 compounds, 2.3% hits; Potency, µM (series often up to 46.1 µM), for inactives: at the highest dose activity change, negative = inhibition, usual class: inhibitors; HEK293T ELG1-luciferase reporter, luminescence, 16 h; DNA damage induced by 5-fluorouridine; also: potency is read from the fitted curve at half-maximal effect; nearly all actives have a fitted effect of over 55% in size
#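 Step one: seed 2,000 cells per well. Step two: pin-transfer compound or DMSO alongside 5-fluorouridine. Step three: incubate 16 hr, 37 °C, 5% CO2. Step four: add ONE-Glo, wait 30 min, read luminescence.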
# TDP1 cell noCPT – qHTS for Inhibitors of human tyrosyl-DNA phosphodiesterase 1 (TDP1): qHTS in cells in absence of CPT | AID 686978, 2013 | Potency, µM (titrated, usually from 46.2 µM), for inactives: top-dose activity change, negative = growth inhibition, hits mostly inhibitors | DT40 Tdp1-/- hTDP1 cells, no CPT, ATP luminescence, 48 h | 420,000 compounds, 15% hits; also: potency is read from the fitted curve at half-maximal effect; nearly all actives have a fitted effect of over 55% in size
#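 Chicken DT40 Tdp1-/- cells complemented with human TDP1, screened without camptothecin (DMSO vehicle only), 400 cells/well. Compounds pin-transferred, cells incubated at 37 °C for at least 48 hr. Growth read as ATP-dependent luminescence (CellTiter-Glo, 30 min at RT).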
# * marks the source's active call; other numbers are inactive results; ? = inconclusive; nt = no result given; [ ] = another dose, or the depositor's remark. Hits are enriched below; roughly 19% of the tested compounds scored in any of these assays. Unless noted, calls follow the shape of the dose curve; as a rule, active = well fitted curve in the direction sought with a large enough effect; inconclusive = small, poorly fitted or top-dose-only effect, or another doubt; inactive = no such curve, though single readings can be large; an effect the other way counts as inactive or inconclusive. Unless noted, % is scaled to controls: 0 for no effect and ±100 for the full control effect.
SMILES,IL-1B inflam inh,HT1080NT lethal,DT40 TDP1 CPT,HT1080 IDH1KD tx,ELG1 repair inh,TDP1 cell noCPT
N#Cc1cccc(NC(=O)N2CC[C@@]3(CCCN(C(=O)c4cc(C(F)(F)F)cc(C(F)(F)F)c4)C3)C2)c1,nt,nt,-19.6%,nt,nt,-24.1%
COCCNC(=O)C1CCCN(C(=O)c2sccc2C)CC1 (stereo not given),28.2,28.8%,-0.2%,1.4%,nt,-4.4%
Oc1ccc(Cl)cc1C1=Nc2ccccc2N=C(c2cccc(Br)c2)C1,nt,nt,-29.9%,nt,nt,?
CCOC(=O)c1cnc2cc(-c3ccc(Cl)cc3)nn2c1N,-5.8,10.7%,-19.8%,1.9%,?,-14.9%
CCc1ccccc1NC(=O)N1CCOc2ccccc21,nt,nt,?,nt,nt,-44.5%
COc1cccc(N/C(N)=N/c2nc(C(F)(F)F)cc(=O)[nH]2)c1,19.4,6.6%,10.3µM*,15.3%,?,?
Cc1c(Cc2ccccc2)c(=O)oc2cc(OCC(=O)NCC(O)c3ccccc3)ccc12 (stereo not given),10.0,?,?,-4.1%,-17.4%,18.4µM*
Nn1c(SCC(=O)Nc2nccs2)nnc1-c1ccccn1,6.8,14.8%,16.2%,12.5%,13.4%,-0.3%
Cc1nc(C(=O)NCCO)cc2c1[nH]c1ccccc12,-3.7,-0.1%,9.0%,13.5%,14.4%,-6.5%
O=C(NN=C1CCC(c2ccccc2)CC1)c1cc2c(s1)CCCC2 (stereo not given),1.9,4.6%,-7.6%,8.7%,6.0%,-22.7%
CN1CCC(=C(c2ccccc2)c2ccc(Br)cc2)CC1,-27.4,-4.2%,?,-1.1%,nt,16.4µM*
COc1cccc(-c2nc(CCl)cs2)c1,?,-3.3%,20.6µM*,-4.2%,5.5%,?
COc1cccc(C(=O)NCCc2csc3nc(-c4ccccc4F)nn23)c1OC,nt,nt,25.9µM*,nt,nt,14.6µM*
Cc1ccc(NC(=O)CSc2nc3nccnc3c(=O)n2CCc2c[nH]c3ccccc23)c(C)c1,nt,nt,11.6µM*,nt,nt,11.6µM*
O=C1CC(c2ccco2)CC(O)=C1C=Nc1cc(Cl)ccc1Cl (stereo not given),11.8,1.6%,-18.4%,-4.5%,27.2%,-8.3%
CC(C)(C)OC(=O)NCCCC[C@H](NC(=O)c1nc[nH]c1C(=O)N1CCN(c2ccccc2)CC1)C(=O)OC(C)(C)C,-55.4*,-1.4%,?,-18.9%,20.6µM*,18.4µM*
O=C(Nc1ccc(S(=O)(=O)N2CCCCC2)cc1)c1ccc(CN2CCc3ccccc3C2)cc1,-2.6,?,10.3µM*,?,12.1%,4.61µM*
CCn1cc(C(=O)NCc2ccccc2Cl)c(=O)c2cc(S(=O)(=O)N3CCOCC3)ccc21,nt,nt,-19.9%,nt,nt,-22.8%
O=C(NCc1ccc(F)cc1)c1cc(Sc2ccc(F)cc2F)nc2ccccc12,nt,nt,16.4µM*,nt,nt,?
COc1ccc2[nH]c3c(NCCN(C(C)C)C(C)C)ncnc3c2c1,-57.4*,-27.1%,16.4µM*,-20.4%,-6.0%,18.4µM*
COc1ccc(-n2c(CNC(=O)c3ccc(OC)cc3OC)nnc2SC)cc1,nt,nt,16.0%[9.04 µM],nt,nt,-23.6%
Fc1cc2[nH]cnc2cc1Cl,-1.7,13.5%,5.5%,-0.7%,-5.3%,1.84µM*
O=C(/C=C/c1cccc([N+](=O)[O-])c1)c1ccco1,-7.2,-19.4%,4.61µM*,0.2%,?,3.66µM*
CCN1CCCC1CNC(=O)c1cc(N)ccc1OC (stereo not given),-25.2,2.1%,-4.8%,8.3%,nt,-1.4%
COC(=O)c1ccc(Oc2nc(N3CCCCC3)nc(N3CCOCC3)n2)cc1,-55.3*,-10.0%,-23.1%,-10.0%,-3.9%,-20.2%
SMILES,IL-1B inflam inh,HT1080NT lethal,DT40 TDP1 CPT,HT1080 IDH1KD tx,ELG1 repair inh,TDP1 cell noCPT
O=c1[nH]c2ccc(Cl)cc2c(-c2ccccc2)c1SC(=S)N1CCOCC1,?,16.4µM*,?,?,-19.3%,?
Cc1ccccc1CNS(=O)(=O)c1c(C(=O)N2CCCC2)c(C)n(C)c1C,19.0,6.0%,-6.3%,14.5%,13.2%,17.9%
COc1cc(OC)c2c(-c3ccccc3)cc(=O)oc2c1C(CC(=O)N1CCOCC1)c1ccc2c(c1)OCO2 (stereo not given),-2.7,-3.9%,?,-2.8%,-1.5%,?
O=C(COC(=O)c1nc(Cl)c(Cl)c(Cl)c1Cl)c1ccc[nH]1,-102.6*,0.7%,?,-0.7%,?,?
CC(C)CCNC(=O)C1CCCN(S(=O)(=O)c2ccc3c(c2)CC(C)N3C(=O)C2CC2)C1 (stereo not given),-55.2*,-4.9%,?,-11.0%,-15.0%,-27.1%
COCCN(C(=S)Nc1cccc(C)c1)C(C)c1cccnc1 (stereo not given),7.3,22.1%,3.8%,24.8%,12.2%,0.1%
CCOC(=O)N1CCN(C(=O)c2ccc(-c3ccccc3OC)nc2N2CCC(N3CCCC(CO)C3)CC2)CC1 (stereo not given),nt,nt,17.6%[9.04 µM],nt,nt,-18.2%
Cc1c(O)ccc2c(CC(=O)N[C@@H](Cc3c[nH]c4ccccc34)C(=O)O)cc(=O)oc12,38.8,-1.2%,2.3%,0.4%,6.1%,2.7%
CC(=O)Oc1ccc2c(c1)CCC1C2CCC2(C)C(OC(C)=O)CCC12 (stereo not given),39.7,-0.5%,-10.6%,0.1%,nt,-23.4%
Cc1ccc(C)c(N(C(=O)Cn2nnc(-c3cccs3)n2)C(C(=O)NC2CC2)c2ccc(C)o2)c1 (stereo not given),18.3,0.0%,?,4.8%,-2.8%,11.2µM*
O=C(O)c1cc(-n2c(/C=C\c3ccc(F)cc3)nc3ccccc3c2=O)ccc1Cl,nt,nt,14.6µM*,nt,nt,20.6µM*
COc1cccc(/C(O)=C/c2nc3ccc(C(=O)NCCc4ccc(Cl)cc4)cc3[nH]c2=O)c1,28.1,18.4µM*,6.51µM*,?,?,6.51µM*
COc1ccc(CC(=O)N2CCN(c3cccc(C)c3C)CC2)cc1,23.1,3.0%,3.7%,2.1%,-10.8%,?
COc1cccc(NC(=O)CSc2ccc(-c3ccco3)nn2)c1,-2.0,-0.6%,-12.7%,-0.8%,0.4%,?
Cc1ccc(NS(=O)(=O)c2ccc(NC(=O)c3cccs3)cc2)c(C)c1,1.0,-28.3%,?,-21.3%,-19.9%,?
Cc1ccc(C)c(Cn2c3ccccc3c3cnn(CC(=O)NCCC4=CCCCC4)c(=O)c32)c1,nt,nt,-4.7%,nt,nt,-10.2%
Cc1no[n+]([O-])c1COc1ccc(/C=C2\NC(=S)NC2=O)cc1,-53.4*,-4.7%,-15.3%,-5.5%,?,-24.6%
CCCCNC(=O)C1c2ccccc2OCC(=O)N1CCc1ccc(OC)c(OC)c1 (stereo not given),-3.2,14.9%,-14.9%,7.0%,nt,-28.3%

# Bioassay records from PubChem BioAssay.
